Test results reported in ChEMBL document CHEMBL1961873, “Compounds: GSK PKIS; Assays: Nanosyn kinase panel” (2012).

Key:
[1] = target: Protein kinase C gamma type (Homo sapiens) (UniProt P05129); conditions: at 1 µM;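 also: each value is an averaged percent inhibition of the enzyme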
[2] = target: T1, Protein kinase C iota type (Homo sapiens) (UniProt P41743); conditions: at 0.1 µM
T1 sequence (whole entry): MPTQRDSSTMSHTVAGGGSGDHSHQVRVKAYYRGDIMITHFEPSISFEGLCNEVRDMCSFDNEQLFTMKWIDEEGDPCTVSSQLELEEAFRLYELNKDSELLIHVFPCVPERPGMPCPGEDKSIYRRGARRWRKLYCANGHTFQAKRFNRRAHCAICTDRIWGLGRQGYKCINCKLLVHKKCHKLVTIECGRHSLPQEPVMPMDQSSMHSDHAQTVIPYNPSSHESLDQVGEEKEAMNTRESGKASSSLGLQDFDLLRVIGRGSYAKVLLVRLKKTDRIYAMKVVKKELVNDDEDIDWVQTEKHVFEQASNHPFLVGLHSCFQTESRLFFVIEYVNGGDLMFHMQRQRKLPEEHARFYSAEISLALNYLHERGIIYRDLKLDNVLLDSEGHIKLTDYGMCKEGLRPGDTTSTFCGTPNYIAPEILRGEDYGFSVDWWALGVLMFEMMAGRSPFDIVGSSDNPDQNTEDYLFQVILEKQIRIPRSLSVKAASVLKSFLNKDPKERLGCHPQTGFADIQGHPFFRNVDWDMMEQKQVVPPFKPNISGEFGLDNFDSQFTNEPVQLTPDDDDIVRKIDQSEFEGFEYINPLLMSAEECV

[3] = target: T1, Protein kinase C iota type (Homo sapiens); conditions: at 1 µM
[4] = target: Protein kinase C theta type (Homo sapiens) (UniProt Q04759); conditions: at 0.1 µM
Chain of Protein kinase C theta type (Homo sapiens) (Q04759 whole entry, looked up): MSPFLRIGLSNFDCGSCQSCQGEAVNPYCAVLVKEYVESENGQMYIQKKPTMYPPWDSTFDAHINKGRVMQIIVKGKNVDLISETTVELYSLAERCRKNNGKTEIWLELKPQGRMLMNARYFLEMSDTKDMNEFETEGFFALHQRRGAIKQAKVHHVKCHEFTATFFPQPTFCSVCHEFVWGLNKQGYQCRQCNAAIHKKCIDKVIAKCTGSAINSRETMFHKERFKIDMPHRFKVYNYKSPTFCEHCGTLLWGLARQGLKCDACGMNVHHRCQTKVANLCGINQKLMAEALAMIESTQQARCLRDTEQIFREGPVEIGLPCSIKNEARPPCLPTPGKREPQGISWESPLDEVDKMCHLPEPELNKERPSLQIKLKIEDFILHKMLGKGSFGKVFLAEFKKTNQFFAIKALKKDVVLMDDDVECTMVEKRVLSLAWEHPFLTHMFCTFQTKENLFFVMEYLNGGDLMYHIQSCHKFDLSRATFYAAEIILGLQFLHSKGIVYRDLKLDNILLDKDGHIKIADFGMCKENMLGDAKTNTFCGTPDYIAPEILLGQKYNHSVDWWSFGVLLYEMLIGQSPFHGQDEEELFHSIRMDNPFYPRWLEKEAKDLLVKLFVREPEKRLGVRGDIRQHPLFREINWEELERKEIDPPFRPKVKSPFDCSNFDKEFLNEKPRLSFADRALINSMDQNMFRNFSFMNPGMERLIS

[5] = target: Protein kinase C theta type (Homo sapiens) (UniProt Q04759); conditions: at 1 µM
[6] = target: Protein kinase C beta type (Homo sapiens) (UniProt P05771); conditions: at 0.1 µM
Chain of Protein kinase C beta type (Homo sapiens) (P05771 2-671 limits assumed): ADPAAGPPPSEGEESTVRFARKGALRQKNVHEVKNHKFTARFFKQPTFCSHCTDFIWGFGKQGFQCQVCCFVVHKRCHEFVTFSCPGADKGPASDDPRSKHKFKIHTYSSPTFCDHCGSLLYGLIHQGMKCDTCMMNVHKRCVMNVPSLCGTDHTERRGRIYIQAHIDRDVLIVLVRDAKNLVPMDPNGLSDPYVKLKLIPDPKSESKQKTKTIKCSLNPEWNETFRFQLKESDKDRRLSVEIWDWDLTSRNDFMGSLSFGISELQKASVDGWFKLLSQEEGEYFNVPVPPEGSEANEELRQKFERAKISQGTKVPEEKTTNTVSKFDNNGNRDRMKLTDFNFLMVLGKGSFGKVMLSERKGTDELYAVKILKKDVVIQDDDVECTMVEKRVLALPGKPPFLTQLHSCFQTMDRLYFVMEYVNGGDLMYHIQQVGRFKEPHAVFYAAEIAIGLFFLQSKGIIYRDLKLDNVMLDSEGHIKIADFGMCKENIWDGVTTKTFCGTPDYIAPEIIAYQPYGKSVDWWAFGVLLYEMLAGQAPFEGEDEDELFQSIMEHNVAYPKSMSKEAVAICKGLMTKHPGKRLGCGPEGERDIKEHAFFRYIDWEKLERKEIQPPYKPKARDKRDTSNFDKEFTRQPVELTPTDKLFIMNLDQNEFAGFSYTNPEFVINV

[7] = target: Protein kinase C beta type (Homo sapiens) (UniProt P05771); conditions: at 1 µM
[8] = target: T2, Serine/threonine-protein kinase D1 (Homo sapiens) (UniProt Q15139); conditions: at 0.1 µM
T2 sequence (whole entry): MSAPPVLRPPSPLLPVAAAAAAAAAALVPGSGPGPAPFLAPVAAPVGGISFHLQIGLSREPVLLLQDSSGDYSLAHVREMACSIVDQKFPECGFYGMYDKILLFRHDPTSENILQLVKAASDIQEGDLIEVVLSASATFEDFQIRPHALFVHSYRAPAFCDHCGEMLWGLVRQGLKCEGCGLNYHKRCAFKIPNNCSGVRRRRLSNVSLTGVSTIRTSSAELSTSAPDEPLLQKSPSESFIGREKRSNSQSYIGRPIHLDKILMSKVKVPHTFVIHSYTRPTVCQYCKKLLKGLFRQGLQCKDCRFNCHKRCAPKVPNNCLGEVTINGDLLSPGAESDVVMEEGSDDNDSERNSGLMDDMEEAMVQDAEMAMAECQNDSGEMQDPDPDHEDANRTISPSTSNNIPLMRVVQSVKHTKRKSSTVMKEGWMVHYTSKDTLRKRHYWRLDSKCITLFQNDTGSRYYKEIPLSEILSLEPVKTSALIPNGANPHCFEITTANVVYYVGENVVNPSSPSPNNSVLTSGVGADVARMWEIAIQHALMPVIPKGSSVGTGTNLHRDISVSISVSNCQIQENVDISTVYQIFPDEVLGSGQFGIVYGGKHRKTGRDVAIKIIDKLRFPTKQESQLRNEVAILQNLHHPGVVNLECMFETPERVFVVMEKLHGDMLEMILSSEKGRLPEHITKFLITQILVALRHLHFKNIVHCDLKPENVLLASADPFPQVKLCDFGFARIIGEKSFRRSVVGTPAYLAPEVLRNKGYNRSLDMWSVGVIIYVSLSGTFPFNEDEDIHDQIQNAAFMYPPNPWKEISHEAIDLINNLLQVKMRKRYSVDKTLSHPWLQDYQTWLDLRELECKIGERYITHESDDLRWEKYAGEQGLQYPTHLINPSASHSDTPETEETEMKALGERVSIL

[9] = target: T2, Serine/threonine-protein kinase D1 (Homo sapiens); conditions: at 1 µM
[10] = target: T3, Serine/threonine-protein kinase D2 (Homo sapiens) (UniProt Q9BZL6); conditions: at 0.1 µM
T3 sequence (whole entry): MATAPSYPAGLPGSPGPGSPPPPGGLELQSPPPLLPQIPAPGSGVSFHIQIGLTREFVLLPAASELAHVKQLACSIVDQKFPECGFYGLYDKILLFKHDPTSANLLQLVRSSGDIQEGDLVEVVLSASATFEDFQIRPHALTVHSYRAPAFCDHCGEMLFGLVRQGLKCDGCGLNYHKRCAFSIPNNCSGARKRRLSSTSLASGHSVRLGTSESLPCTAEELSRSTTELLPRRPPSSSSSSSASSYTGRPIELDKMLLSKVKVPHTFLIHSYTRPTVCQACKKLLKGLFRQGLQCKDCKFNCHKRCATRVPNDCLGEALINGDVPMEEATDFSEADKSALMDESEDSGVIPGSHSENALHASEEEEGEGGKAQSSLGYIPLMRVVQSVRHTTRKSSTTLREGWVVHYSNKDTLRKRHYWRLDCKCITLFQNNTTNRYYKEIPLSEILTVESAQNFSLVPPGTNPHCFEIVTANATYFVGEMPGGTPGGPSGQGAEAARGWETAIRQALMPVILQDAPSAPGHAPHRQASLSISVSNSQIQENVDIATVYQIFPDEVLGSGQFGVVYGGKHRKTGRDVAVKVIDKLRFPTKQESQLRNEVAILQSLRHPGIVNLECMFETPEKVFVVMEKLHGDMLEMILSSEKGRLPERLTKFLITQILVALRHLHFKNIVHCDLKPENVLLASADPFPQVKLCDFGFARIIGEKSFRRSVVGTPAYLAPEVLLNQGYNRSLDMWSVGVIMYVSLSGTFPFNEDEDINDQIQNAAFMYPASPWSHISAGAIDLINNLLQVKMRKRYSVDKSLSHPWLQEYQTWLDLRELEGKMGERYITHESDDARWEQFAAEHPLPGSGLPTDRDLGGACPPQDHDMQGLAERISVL

[11] = target: T3, Serine/threonine-protein kinase D2 (Homo sapiens); conditions: at 1 µM
[12] = target: T4, Serine/threonine-protein kinase D3 (Homo sapiens) (UniProt O94806); conditions: at 0.1 µM
T4 sequence (whole entry): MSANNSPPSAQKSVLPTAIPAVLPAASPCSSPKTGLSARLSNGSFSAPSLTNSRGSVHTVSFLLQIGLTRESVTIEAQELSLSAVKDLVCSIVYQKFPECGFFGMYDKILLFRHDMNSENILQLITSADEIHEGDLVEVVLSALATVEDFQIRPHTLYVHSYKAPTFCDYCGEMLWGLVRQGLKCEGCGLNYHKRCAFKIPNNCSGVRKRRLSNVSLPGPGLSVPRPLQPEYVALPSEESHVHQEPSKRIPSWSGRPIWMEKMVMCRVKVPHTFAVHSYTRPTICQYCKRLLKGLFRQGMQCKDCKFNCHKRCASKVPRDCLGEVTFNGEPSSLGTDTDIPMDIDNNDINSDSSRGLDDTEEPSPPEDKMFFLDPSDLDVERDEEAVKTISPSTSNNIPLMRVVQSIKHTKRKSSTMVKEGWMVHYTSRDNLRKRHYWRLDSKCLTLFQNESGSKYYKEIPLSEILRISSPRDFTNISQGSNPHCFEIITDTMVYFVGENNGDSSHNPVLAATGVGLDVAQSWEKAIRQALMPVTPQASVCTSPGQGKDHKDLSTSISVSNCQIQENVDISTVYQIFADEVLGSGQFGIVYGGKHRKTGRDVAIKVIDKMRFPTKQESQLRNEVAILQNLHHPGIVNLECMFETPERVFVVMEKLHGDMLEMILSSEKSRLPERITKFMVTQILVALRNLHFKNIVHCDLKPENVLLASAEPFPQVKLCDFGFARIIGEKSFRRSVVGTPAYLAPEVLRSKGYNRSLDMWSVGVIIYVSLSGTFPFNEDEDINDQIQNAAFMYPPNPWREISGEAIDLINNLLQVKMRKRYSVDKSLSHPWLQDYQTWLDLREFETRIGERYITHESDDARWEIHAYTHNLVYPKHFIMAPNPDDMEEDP

[13] = target: T4, Serine/threonine-protein kinase D3 (Homo sapiens); conditions: at 1 µM
[14] = target: T5, cGMP-dependent protein kinase 1 (Homo sapiens) (UniProt Q13976); conditions: at 0.1 µM
T5 sequence (whole entry): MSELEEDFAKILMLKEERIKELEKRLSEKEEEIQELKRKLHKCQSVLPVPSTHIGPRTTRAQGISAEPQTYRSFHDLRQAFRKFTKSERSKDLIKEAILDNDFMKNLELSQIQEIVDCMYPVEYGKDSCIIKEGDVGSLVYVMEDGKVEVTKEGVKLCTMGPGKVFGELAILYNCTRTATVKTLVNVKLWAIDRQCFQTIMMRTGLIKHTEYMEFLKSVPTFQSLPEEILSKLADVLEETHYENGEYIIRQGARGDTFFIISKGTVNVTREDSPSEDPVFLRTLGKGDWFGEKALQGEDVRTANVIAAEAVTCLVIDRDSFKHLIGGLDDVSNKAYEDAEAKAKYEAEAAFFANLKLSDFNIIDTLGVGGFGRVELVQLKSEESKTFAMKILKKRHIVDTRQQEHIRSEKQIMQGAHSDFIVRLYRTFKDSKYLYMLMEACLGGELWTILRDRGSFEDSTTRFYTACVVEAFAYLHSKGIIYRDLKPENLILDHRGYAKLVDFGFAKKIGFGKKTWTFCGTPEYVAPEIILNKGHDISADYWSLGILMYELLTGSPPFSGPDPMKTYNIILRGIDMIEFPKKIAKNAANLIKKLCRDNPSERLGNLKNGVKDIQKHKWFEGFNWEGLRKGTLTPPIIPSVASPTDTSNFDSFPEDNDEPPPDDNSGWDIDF

[15] = target: T5, cGMP-dependent protein kinase 1 (Homo sapiens); conditions: at 1 µM
[16] = target: T6, cGMP-dependent protein kinase 2 (Homo sapiens) (UniProt Q13237); conditions: at 0.1 µM
T6 sequence (whole entry): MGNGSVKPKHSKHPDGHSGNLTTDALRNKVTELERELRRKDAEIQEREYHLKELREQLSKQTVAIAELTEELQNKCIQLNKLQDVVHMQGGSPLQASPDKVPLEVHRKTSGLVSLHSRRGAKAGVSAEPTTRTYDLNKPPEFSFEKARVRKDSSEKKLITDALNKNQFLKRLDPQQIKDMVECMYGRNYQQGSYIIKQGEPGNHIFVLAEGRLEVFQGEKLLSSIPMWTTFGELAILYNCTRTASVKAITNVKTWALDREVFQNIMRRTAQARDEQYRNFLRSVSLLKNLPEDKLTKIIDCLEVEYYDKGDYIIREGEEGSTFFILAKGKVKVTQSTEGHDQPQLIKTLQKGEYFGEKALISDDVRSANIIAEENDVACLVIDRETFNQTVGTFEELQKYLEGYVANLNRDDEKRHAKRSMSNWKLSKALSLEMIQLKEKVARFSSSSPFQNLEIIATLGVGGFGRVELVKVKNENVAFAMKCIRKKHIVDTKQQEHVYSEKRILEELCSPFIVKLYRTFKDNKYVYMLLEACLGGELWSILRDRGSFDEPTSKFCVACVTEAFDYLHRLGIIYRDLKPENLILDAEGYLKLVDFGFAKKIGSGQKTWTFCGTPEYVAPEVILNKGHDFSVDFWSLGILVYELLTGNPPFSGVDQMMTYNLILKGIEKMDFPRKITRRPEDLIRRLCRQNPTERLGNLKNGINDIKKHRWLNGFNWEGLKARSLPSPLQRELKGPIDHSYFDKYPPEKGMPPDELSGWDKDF

[17] = target: T6, cGMP-dependent protein kinase 2 (Homo sapiens); conditions: at 1 µM
[18] = target: T7, cAMP-dependent protein kinase catalytic subunit PRKX (Homo sapiens) (UniProt P51817); conditions: at 0.1 µM
T7 sequence (whole entry): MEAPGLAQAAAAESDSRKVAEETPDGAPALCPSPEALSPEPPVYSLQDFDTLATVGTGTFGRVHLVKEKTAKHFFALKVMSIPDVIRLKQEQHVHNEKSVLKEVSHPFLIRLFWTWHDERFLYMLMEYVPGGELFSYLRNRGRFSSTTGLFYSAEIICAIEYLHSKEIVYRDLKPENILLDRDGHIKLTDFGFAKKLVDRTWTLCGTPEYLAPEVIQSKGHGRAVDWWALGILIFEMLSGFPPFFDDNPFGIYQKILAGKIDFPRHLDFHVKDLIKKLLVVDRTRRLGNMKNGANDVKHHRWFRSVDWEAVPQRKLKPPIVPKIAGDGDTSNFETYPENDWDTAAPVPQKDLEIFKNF

[19] = target: T7, cAMP-dependent protein kinase catalytic subunit PRKX (Homo sapiens); conditions: at 1 µM
[20] = target: Rho-associated protein kinase 1 (Homo sapiens) (UniProt Q13464); conditions: at 0.1 µM;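 also: values are mean percent inhibition of ROCK1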
Chain of Rho-associated protein kinase 1 (Homo sapiens) (Q13464 2-1354 limits assumed): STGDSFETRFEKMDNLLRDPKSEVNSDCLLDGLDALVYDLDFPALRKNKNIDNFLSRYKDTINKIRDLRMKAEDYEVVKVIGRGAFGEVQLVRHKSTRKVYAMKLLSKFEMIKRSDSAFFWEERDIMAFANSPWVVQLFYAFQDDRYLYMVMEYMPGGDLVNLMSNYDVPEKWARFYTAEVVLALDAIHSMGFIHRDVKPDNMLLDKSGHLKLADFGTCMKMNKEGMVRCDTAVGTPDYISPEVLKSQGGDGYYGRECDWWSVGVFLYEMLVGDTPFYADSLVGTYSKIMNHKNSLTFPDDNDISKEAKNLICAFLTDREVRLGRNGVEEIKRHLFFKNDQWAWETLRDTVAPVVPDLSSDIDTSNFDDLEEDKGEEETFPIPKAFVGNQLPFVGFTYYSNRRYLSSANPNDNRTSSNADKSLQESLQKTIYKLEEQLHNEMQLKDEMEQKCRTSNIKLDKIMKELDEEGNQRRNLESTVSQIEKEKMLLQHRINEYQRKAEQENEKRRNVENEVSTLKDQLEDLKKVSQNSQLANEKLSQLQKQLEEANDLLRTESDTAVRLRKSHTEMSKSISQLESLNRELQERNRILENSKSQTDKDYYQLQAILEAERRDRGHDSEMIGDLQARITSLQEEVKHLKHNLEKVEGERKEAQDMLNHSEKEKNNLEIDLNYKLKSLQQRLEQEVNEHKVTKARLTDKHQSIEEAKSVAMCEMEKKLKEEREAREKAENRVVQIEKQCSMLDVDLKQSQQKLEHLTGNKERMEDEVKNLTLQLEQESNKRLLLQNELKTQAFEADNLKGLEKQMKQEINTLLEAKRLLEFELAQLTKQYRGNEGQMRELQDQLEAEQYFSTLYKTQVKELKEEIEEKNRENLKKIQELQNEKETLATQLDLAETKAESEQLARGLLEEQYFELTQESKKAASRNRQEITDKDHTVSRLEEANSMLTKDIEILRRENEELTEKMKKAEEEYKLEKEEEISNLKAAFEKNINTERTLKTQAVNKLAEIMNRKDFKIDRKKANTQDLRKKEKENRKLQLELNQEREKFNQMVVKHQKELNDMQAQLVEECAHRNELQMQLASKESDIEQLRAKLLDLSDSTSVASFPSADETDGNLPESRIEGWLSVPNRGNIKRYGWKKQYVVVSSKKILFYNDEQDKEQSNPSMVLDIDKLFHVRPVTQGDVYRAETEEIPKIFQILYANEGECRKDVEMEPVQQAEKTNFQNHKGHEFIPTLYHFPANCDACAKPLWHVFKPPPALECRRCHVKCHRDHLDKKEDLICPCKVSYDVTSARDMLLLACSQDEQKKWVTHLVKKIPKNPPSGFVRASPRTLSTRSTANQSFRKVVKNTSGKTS

| SMILES | inhibition [1] [%] | inhibition [2] [%] | inhibition [3] [%] | inhibition [4] [%] | inhibition [5] [%] | inhibition [6] [%] | inhibition [7] [%] | inhibition [8] [%] | inhibition [9] [%] | inhibition [10] [%] | inhibition [11] [%] | inhibition [12] [%] | inhibition [13] [%] | inhibition [14] [%] | inhibition [15] [%] | inhibition [16] [%] | inhibition [17] [%] | inhibition [18] [%] | inhibition [19] [%] | inhibition [20] [%] |
| --- | --- | --- | --- | --- | --- | --- | --- | --- | --- | --- | --- | --- | --- | --- | --- | --- | --- | --- | --- | --- |
| CCS(=O)(=O)c1ccc(OC)c(Nc2ncc(-c3cccc(C(C)=O)c3)o2)c1 | 1.69 | 1.79 | -0.79 | 2.27 | 3.34 | 1.16 | 1.89 | 2.32 | 2.22 | 2.04 | 1 | 2.85 | 1.31 | 1.67 | 2.08 | -0.65 | 2.63 | 1.59 | 3.12 | 0.01 |
| OCCCNc1nccc(-c2c(-c3ccc(F)cc3)nn3cc(C(F)(F)F)ccc23)n1 | 1.12 | 0.77 | 4.1 | 0.12 | 0.91 | 1.5 | 7.52 | 1.85 | 14.1 | 2.01 | 16.9 | 4.73 | 33.9 | 1.52 | 4.78 | 2.03 | 3.96 | 0.4 | -0.76 | 0.15 |
